From PubChem BioAssay
This is a sample that favours compounds with a hit; in the whole collection about 1.8% have one here.
GLP1R ag = qHTS of GLP-1 Receptor Agonists | HEK293 GLP-1R CRE-luciferase, luminescence, 4-6 h; cells express a hypersensitive GLP-1R form | 380,000 tested, 0.007% active | Glucagon-like peptide 1 receptor (Homo sapiens), P43220 | Potency, µM (top dose mostly 45.6 µM), without a hit: top-dose activation, usual class: activators; further: potency means the concentration at half of the fitted maximal effect; % of control where 0% means no effect
Target sequence (P43220 whole entry, looked up): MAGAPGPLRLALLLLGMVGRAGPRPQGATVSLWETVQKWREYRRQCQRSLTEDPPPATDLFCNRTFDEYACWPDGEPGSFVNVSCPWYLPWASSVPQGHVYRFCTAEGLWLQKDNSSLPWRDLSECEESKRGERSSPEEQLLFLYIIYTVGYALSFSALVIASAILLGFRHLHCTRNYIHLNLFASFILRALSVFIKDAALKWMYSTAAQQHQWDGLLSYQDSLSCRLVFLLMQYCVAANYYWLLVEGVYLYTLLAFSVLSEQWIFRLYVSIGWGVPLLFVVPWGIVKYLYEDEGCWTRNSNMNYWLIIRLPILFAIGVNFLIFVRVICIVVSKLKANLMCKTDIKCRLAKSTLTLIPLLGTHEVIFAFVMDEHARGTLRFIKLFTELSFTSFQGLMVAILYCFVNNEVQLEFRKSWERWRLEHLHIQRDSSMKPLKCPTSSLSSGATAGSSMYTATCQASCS
GLP1R cytotox = qHTS of GLP-1 Receptor Inverse Agonists: Cytotox Screen. HEK293 cAMP-luciferase reporter cells, luminescence, 24 h. Potency, µM (highest dose often 38.3 µM), for inactives: at the top dose activity change, negative = inhibition, actives largely listed as inhibitors. 410,000 tested, 0.13% active;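 further: loss of luciferase light is scored as toxicity; potency means the concentration at half of the fitted maximal effect; on the % scale 0 is the no-effect control and ±100 the full control effect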
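1536-well qHTS counterscreen of the MLSMR; 200 cells/uL, 12 h pre-incubation, 23 nL cpd, 24 h at 37 deg C 5% CO2, luciferase detection reagent, 12 min RT, luminescence. Inhibition = undesired.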
TRPML1 agonist = qHTS for Agonists of the Human Mucolipin Transient Receptor Potential 1 (TRPML1) | activation, % (no concentration beside the values) | TRPML1-expressing cells, Ca2+ dye fluorescence, FDSS | 410,000 tested, 0.12% active; in the data active means activation above about 50%; inconclusive means mostly about 30% to 49%; further: 0% is about no effect
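Agonist activity was taken from a 110 s kinetic Ca2+ dye read on the FDSS after pinning compounds onto TRPML1-DL cells. The cells were seeded at 1,500/well with Tet inducer, incubated about 16 h, then dye-loaded at room temperature.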
GLP1R inv ag = qHTS of GLP-1 Receptor Inverse Agonists (Inhibition Mode). Glucagon-like peptide 1 receptor (Homo sapiens), P43220. HEK293 GLP-1R CRE-luciferase, luminescence, 24 h; GLP-1R form is constitutively active. Potency, µM (top dose mostly 38.3 µM), for inactives: at the top dose activity change, negative = inhibition, actives largely listed as inhibitors. 410,000 tested, 1.6% active; further: potency means the concentration at half of the fitted maximal effect; on the % scale 0 is the no-effect control and ±100 the full control effect; nearly all actives have a fitted effect of over 55% in size
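Stable HEK293 clone (constitutively active GLP-1R + cAMP-response luciferase); 200 cells/uL plated, 12 h pre-culture, compound 24 hr, 37 deg C/5% CO2; detection reagent 12 min RT; luminescence.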
TRPML1 blocker = qHTS for Inhibitors of the Human Mucolipin Transient Receptor Potential 1 (TRPML1); AID 624415, 2012; activity change, negative = inhibition, % (concentration not given with the values); Mucolipin-1 (Homo sapiens), Q9GZU1; 390,000 tested, 0.02% active; TRPML1-inducible cells, Ca2+ dye fluorescence, FDSS; active compounds read low; inhibition of EC80 agonist-evoked calcium signal; in the data active means activity change below about -50%; inconclusive means between about -30% and that limit;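 further: stimulus is agonist 54-4 at its EC80 concentration; on the % scale 0 is the no-effect control and ±100 the full control effect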
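Tet-induced TRPML1-DL cells loaded with Ca8 no-wash calcium dye were read kinetically on FDSS. Compound addition was followed by EC80 agonist 54-4 (4 uM final); inhibition was read over 110 s.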
* = called active by the depositor; i = inactive; ? = inconclusive; . = not tested or not shown; [ ] = dose if it differs, or a comment. Unless noted, the call rests on the fitted dose curve; in most records, active means well fitted curve in the direction sought with a large enough effect; inconclusive means small, poorly fitted or top-dose-only effect, or another doubt; inactive means no such curve, though single readings can be large; an effect the other way counts as inactive or inconclusive.

SMILES	GLP1R ag	GLP1R cytotox	TRPML1 agonist	GLP1R inv ag	TRPML1 blocker
CCOc1ccccc1NC(=O)NC1CC2CCCC(C1)N2Cc1nnnn1CCc1ccccc1 (configuration not stated)	-4%	9%	0	10µM*	-14
CCC(C)NC(=S)Nc1ccc2nc(N3CCN(CC)CC3)cc(C)c2c1 (configuration not stated)	-1%	?	-1	3.5µM*	4
Cc1ccc(NC(=O)c2cc(S(=O)(=O)N3CCc4ccccc43)cn2C)c(Cl)c1	.	24%	3	-26%	4
O=C(Cn1ccc2cc(S(=O)(=O)N3CCCCC3)ccc21)NCCc1ccccc1Cl	.	-2%	1	?	-8
Cc1cccc(OCC(=O)NCc2ccc3c(c2)CCN3C(=O)c2ccccc2)c1	.	12%	3	28%	-2
C=CCNC(=O)c1onc(CSc2ccc(F)c(F)c2)c1C(=O)O	-2%	1%	0	?	1
CC(C)(C)c1ccc(C(=O)N2CCC(=O)N(C(COCc3ccccc3)Cc3ccccc3)CC2)cc1 (configuration not stated)	7%	?	0	?	38
CO/N=C(\Cn1ncc(N2CCCC2)c(Br)c1=O)c1ccc(Cl)cc1	13%	-18%	2	11µM*	22
CCS(=O)(=O)Nc1ccc(-c2cc(-c3ccccc3)c3cc(C)ccc3n2)cc1	-3%	-11%	2	7.1µM*	-8
O=C1CCCN1CCCNc1nc(NCc2cccs2)nc2ccsc12	0%	0%	57*	-28%	.
COc1cccc(C2=NS(=O)(=O)N(C)C(C(=O)Nc3cccc(O)c3)=C2)c1	.	8%	1	14%	-13
Cc1cc(Nc2ccc3c(c2)OCCO3)c2cccc(C)c2n1	4%	8.9µM*	0	?	19
Cc1noc(Cn2c(=O)c3cc4c(cc3n(CC(=O)Nc3ccccc3F)c2=O)OCO4)n1	.	6%	1	1%	-24
CCc1ccc(N2C(=O)C(Cl)=C(N3CCCCCC3)C2=O)cc1	11%	5%	14	10µM*	-7
Cc1cc(NC(=O)CCN2CCCCC2)ccc1Br	-5%	-6%	-1	?	-1
Oc1ccc(N2CCN(C(c3ccc(Cl)cc3)c3nnnn3Cc3ccc(F)cc3)CC2)cc1 (configuration not stated)	.	.	0	.	.
CCc1ccc(CNC(=O)CCn2c(=O)c3cccn3c3ccc(F)cc32)cc1	.	-9%	2	11%	2
Cc1ccc(C=C(C#N)C(=O)c2ccccc2)cc1	-2%	8%	0	24%	.
O=C(CCn1cnc2onc(-c3ccc(F)cc3)c2c1=O)Nc1ccc(F)c(Cl)c1	.	-10%	1	13µM*	13
CC(/C=C/c1ccccc1)=N\NC(N)=S	2%	?	0	2.5µM*	-1
CCN(CC)c1ccc2c(c1)OC(N)=C(C#N)C2c1cccnc1 (configuration not stated)	9%	135%	70*	44%	6
CCCN(C(=O)c1cc2c(s1)-c1ccccc1SC2)c1ccccc1F	.	0%	1	11µM*	-2
O=C(c1cc([N+](=O)[O-])ccc1N1CCCCC1)N1CCc2ccccc21	7%	?	1	2µM*	12
COc1ccc(C(=O)CSc2nc(-c3ccccn3)nc(C)c2Cl)cc1	2%	11µM*	1	?	-11
CCCCCC1CC1C(=O)N/N=C/c1ccc(N(C)C)cc1 (configuration not stated)	12%	-7%	1	7.9µM*	29
SMILES	GLP1R ag	GLP1R cytotox	TRPML1 agonist	GLP1R inv ag	TRPML1 blocker
COc1ccc(Cl)cc1NC(=O)N1CCC(CN2CCc3ccccc3C2)CC1	.	1%	3	?	12
Cc1c(C(=O)N(Cc2ccccc2)Cc2cccs2)cnn1-c1ccc(Cl)cc1	15%	?	0	5.6µM*	-3
COc1ccc(CN(CCC#N)CCC2(c3ccccc3)CC(C)N(C)CC2C)cc1OC (configuration not stated)	3%	?	1	10µM*	3
CCc1c(C#N)c(SCc2c(C)noc2C)nc2c1C(=O)CC(C)(C)C2	3%	7%	3	8.9µM*	45
C=CCc1cccc(/C=N/NC(=O)CCCNc2ccc(C)cc2)c1O	3%	?	6	10µM*	5
CCCCOC(=O)c1ccc(NC(=O)c2ccccc2OC)cc1	3%	3%[1.53 µM]	1	?	21
COc1ccc(CCNc2oc(/C=C/c3ccc(OC)c(OC)c3)nc2C#N)cc1	.	21%	2	?	-4
COC(=O)c1ccc(NC(=O)CN(Cc2ccccc2)S(=O)(=O)c2ccc(Cl)cc2)cc1	.	-16%	3	8.9µM*	-2
S=C1Cc2ccccc2N1	-1%	-1%	1	1µM*	-5
COc1ccc(S(=O)(=O)n2nc(-n3c(C)ccc3C)c3c(F)cccc32)cc1OC	0%	28%	1	10µM*	8
O=c1oc2cc(O)ccc2cc1S(=O)(=O)c1ccccc1	-9%	i	-1	12%	-10
Cc1ccc(S(=O)(=O)N2CCN(c3nc(-n4c(=O)[nH]c5ccccc54)nc4ccccc34)CC2)cc1	.	.	0	.	.
COCOCCn1cc(CN2CCS(=O)(=O)N(Cc3ccc(-c4ccc(Cl)c(Cl)c4)cc3)C(C)C2=O)nn1 (configuration not stated)	0%	-26%	6	11µM*	1
COc1cccc(OCc2cc(C(=O)N(Cc3ccccc3)CC3CC3)no2)c1	9%	-4%	1	8.9µM*	8
CC(CN(C)C)CN1c2ccccc2S(=O)(=O)c2ccccc21 (configuration not stated)	4%	.	.	.	.
COc1ccc(S(=O)(=O)N2CCC(c3cc(-c4cccc5ccccc45)n[nH]3)CC2)cc1	4%	-11%	1	?	2
O=c1[nH]c(SCc2ccccc2Cl)nc2c1CCC2	15%	9%	3	0%	14
O=C(NNC(=O)c1cc(-c2cccnc2)nc2ccccc12)Nc1ccc(Cl)cc1	-22%	-1%[0.307 µM]	0	9%[0.307 µM]	15
COc1ccc2c(c1)OC(C)(C)C(c1ccccc1)C2c1ccc(OCCN2CCCC2)cc1 (configuration not stated)	-8%	.	.	.	.
COc1ccc(-c2nnc(SCC(=O)Nc3cccc(C(F)(F)F)c3)s2)cc1	.	-18%	3	8%	8
O=C1C(Cc2ccccc2)Nc2ncnc(N3CCN(c4ccccc4)CC3)c2N1Cc1ccc(Cl)cc1 (configuration not stated)	-4%	34%	0	11µM*	-7
